# Measurements from paper PMC7862700, “An all-to-all approach to the identification of sequence-specific readers for epigenetic DNA modifications on cytosine”.
# Columns and labels:
# Assay in all cases: DAPPL (digital affinity profiling via proximity ligation, sequencing); 10 mM Tris-HCl pH 7.5, 50 mM NaCl, 1 mM DTT, 4% glycerol, room temperature, 30 min; GST-TFs on glutathione beads, 16-mer random dsDNA library, 0.1% formaldehyde crosslink after washing; high values mean tight binding
# FEV = molecular target: T1, FEV (Homo sapiens, UniProt Q99581 1-238); conditions: protein: recombinant; tags: N-terminal GST; dsDNA, one strand shown
# T1 sequence: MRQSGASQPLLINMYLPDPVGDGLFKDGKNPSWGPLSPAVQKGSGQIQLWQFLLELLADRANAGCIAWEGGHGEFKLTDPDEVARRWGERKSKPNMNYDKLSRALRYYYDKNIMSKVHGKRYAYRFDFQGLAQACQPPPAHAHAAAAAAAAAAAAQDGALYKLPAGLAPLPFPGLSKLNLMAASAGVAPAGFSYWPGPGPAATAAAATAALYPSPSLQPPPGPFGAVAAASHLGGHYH
# Method in brief: (§1)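 Pools of DNA-barcoded human transcription factors, expressed in yeast as GST fusions on glutathione beads and combined with a tag-only sample, were incubated with 200 nmole of a 16-mer random double-stranded DNA library. Incubation took 30 min at room temperature in Tris/NaCl/DTT/glycerol buffer and was followed by washing, 0.1% formaldehyde crosslinking, proximity ligation (BsaI/T4 ligase, 1 h, 37 °C), PCR amplification and sequencing on an Illumina NextSeq500. Binding signal is the ratio of a hexamer's read frequency for a factor to its frequency for the tag-only sample.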
# ETV5 = ETV5 (Homo sapiens, UniProt P41161 1-510); conditions: protein: recombinant; tags: N-terminal GST; dsDNA, one strand shown
# Method in brief: as §1
# HSF1 = HSF1 (Homo sapiens, UniProt Q00613 1-529); conditions: protein: recombinant; tags: N-terminal GST; chain copies: 3; dsDNA, one strand shown
# Method in brief: as §1
# SPIC = molecular target: T2, SPIC (Homo sapiens, UniProt Q8N5J4 1-248); conditions: protein: recombinant; tags: N-terminal GST; dsDNA, one strand shown
# T2 sequence: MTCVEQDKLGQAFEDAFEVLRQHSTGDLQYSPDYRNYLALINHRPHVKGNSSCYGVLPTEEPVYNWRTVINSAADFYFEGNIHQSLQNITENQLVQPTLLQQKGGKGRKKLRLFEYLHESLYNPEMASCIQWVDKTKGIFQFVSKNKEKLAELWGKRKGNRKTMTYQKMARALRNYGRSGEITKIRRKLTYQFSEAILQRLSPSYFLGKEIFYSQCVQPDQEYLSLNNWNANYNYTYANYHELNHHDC
# Method in brief: as §1
# ELF4 = ELF4 (Homo sapiens, UniProt Q99607 1-663); conditions: protein: recombinant; tags: N-terminal GST; dsDNA, one strand shown
# Method in brief: as §1
# ELK4 = molecular target: T3, ELK4 (Homo sapiens, UniProt P28324-2 1-405); conditions: protein: recombinant; tags: N-terminal GST; dsDNA, one strand shown
# T3 sequence: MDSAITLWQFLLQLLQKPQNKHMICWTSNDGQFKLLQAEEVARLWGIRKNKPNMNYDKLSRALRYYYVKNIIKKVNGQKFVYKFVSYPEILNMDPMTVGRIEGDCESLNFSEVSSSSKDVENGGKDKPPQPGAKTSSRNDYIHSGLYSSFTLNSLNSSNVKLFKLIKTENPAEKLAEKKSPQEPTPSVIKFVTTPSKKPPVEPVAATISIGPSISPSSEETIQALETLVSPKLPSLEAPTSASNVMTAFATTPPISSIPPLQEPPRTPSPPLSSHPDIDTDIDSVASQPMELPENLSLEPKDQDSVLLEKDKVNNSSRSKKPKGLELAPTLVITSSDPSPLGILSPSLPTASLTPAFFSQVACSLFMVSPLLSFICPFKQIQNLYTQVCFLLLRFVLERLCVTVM
# Method in brief: as §1
# ETV2 = molecular target: T4, ETV2 (Homo sapiens, UniProt O00321 1-342); conditions: protein: recombinant; tags: N-terminal GST; dsDNA, one strand shown
# T4 sequence: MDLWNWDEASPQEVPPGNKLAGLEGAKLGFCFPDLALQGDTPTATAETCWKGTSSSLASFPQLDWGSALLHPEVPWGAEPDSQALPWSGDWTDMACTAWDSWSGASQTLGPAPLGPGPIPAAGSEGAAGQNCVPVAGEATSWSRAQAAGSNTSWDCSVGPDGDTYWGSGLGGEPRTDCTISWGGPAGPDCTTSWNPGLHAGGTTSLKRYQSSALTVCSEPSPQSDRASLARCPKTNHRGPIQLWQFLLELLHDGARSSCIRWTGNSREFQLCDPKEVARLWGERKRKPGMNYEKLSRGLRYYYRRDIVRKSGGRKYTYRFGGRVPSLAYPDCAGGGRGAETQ
# Method in brief: as §1
# ELF3 = molecular target: T5, ELF3 (Homo sapiens, UniProt P78545 1-371); conditions: protein: recombinant; tags: N-terminal GST; dsDNA, one strand shown
# T5 sequence: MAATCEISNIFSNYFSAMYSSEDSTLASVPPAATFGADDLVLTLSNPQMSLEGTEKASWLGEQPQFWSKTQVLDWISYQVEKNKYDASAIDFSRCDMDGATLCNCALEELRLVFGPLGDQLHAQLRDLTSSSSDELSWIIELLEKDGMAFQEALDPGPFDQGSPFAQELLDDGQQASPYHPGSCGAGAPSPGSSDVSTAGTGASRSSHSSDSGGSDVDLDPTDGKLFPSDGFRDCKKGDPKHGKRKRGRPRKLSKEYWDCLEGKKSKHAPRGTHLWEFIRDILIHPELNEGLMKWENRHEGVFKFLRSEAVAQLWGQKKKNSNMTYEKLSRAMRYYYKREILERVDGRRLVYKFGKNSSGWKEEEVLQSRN
# Method in brief: as §1
# CRX = CRX (Homo sapiens, UniProt O43186 1-299); conditions: protein: recombinant; tags: N-terminal GST; dsDNA, one strand shown
# Method in brief: as §1
# ETV1 = ETV1 (Homo sapiens, UniProt P50549 1-477); conditions: protein: recombinant; tags: N-terminal GST; dsDNA, one strand shown
# Method in brief: as §1
# ERF = molecular target: T6, ERF (Homo sapiens, UniProt P50548 1-548); conditions: protein: recombinant; tags: N-terminal GST; dsDNA, one strand shown
# T6 sequence: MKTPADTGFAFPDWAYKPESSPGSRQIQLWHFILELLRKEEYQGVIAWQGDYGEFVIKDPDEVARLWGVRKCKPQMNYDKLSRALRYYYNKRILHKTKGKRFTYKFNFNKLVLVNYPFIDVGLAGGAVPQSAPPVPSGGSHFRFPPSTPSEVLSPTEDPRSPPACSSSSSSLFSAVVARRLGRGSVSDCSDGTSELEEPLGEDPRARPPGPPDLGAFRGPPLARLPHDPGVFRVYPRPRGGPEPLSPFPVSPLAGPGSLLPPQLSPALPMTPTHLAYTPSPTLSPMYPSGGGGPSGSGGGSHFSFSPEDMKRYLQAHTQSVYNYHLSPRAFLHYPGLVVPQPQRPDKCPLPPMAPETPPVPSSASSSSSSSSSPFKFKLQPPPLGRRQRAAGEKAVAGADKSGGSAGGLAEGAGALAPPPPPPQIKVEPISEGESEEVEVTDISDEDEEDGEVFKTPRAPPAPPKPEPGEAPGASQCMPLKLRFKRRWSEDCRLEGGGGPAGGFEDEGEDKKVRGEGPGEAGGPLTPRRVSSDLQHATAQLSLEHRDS
# Method in brief: as §1
# ETV3L = molecular target: T7, ETV3L (Homo sapiens, UniProt Q6ZN32 1-361); conditions: protein: recombinant; tags: N-terminal GST; dsDNA, one strand shown
# T7 sequence: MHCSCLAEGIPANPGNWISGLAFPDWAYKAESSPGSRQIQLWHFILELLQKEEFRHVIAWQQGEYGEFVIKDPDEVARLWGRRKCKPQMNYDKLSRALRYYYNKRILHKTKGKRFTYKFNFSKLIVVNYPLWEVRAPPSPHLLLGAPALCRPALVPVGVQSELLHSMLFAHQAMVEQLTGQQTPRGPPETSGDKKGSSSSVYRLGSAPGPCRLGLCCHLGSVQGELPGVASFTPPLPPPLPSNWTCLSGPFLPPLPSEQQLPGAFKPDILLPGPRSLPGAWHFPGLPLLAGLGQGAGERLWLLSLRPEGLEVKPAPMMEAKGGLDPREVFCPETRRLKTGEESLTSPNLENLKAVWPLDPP
# Method in brief: as §1
# ETS2 = molecular target: T8, ETS2 (Homo sapiens, UniProt P15036 1-469); conditions: protein: recombinant; tags: N-terminal GST; dsDNA, one strand shown
# T8 sequence: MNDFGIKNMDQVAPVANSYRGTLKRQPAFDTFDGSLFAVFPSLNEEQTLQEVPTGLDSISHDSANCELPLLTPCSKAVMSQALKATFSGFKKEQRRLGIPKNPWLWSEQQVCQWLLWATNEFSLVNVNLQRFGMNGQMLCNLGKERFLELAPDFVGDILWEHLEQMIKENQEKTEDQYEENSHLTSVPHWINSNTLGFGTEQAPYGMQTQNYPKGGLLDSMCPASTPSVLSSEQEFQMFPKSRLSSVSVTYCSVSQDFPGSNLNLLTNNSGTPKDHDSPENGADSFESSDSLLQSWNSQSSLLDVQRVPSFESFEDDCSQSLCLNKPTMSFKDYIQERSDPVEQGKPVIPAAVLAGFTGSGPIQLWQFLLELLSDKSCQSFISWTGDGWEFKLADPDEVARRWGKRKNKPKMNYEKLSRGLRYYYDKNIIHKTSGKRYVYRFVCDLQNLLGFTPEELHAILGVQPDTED
# Method in brief: as §1
# ETV7 = molecular target: T9, ETV7 (Homo sapiens, UniProt Q9Y603 1-341); conditions: protein: recombinant; tags: N-terminal GST; dsDNA, one strand shown
# T9 sequence: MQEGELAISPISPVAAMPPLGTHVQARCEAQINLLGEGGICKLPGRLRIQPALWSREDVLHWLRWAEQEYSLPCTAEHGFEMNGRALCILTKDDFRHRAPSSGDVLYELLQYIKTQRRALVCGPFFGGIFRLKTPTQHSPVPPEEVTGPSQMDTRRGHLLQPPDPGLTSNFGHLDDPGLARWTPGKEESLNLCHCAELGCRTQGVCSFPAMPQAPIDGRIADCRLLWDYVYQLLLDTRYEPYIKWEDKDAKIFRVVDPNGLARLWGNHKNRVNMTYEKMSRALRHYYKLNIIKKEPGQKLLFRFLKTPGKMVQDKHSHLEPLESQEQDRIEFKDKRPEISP
# Method in brief: as §1
# ETV6 = ETV6 (Homo sapiens, UniProt P41212 1-452); conditions: protein: recombinant; tags: N-terminal GST; dsDNA, one strand shown
# Method in brief: as §1
# SPDEF = molecular target: T10, SPDEF (Homo sapiens, UniProt O95238 1-335); conditions: protein: recombinant; tags: N-terminal GST; dsDNA, one strand shown
# T10 sequence: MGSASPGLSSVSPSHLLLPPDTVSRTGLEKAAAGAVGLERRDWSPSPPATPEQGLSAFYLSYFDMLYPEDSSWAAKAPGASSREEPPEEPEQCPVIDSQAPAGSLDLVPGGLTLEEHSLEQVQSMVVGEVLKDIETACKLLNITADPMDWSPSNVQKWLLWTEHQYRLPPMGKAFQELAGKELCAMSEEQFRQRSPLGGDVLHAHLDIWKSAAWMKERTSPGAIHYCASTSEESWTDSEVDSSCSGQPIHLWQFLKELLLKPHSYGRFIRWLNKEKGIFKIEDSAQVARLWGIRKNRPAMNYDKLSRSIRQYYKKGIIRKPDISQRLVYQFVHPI
# Method in brief: as §1
# ELF5 = molecular target: T11, ELF5 (Homo sapiens, UniProt Q9UKW6-2 1-255); conditions: protein: recombinant; tags: N-terminal GST; dsDNA, one strand shown
# T11 sequence: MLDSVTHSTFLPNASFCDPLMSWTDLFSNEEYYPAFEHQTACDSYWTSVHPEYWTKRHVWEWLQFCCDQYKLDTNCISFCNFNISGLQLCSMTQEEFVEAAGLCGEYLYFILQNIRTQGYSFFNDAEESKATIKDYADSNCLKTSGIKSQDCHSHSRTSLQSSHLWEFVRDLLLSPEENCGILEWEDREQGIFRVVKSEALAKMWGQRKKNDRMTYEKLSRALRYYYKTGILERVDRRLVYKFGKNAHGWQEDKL
# Method in brief: as §1
# HSF1, sequence (Q00613 whole entry): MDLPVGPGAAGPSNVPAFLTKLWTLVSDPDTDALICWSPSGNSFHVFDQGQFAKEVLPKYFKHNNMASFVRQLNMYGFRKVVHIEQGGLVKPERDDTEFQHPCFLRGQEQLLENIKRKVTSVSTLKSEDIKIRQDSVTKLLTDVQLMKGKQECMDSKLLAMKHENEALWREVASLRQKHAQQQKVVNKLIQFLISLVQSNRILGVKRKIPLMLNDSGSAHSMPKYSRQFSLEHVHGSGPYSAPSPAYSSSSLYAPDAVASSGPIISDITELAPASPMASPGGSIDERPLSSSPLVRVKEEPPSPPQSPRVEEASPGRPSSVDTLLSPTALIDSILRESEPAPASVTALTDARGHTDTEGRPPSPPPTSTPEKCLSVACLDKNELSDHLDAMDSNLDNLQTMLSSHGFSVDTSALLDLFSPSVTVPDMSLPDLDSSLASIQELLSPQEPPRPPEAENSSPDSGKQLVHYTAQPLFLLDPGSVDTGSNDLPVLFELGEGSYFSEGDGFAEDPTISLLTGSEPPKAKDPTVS
# CRX, sequence (O43186 whole entry): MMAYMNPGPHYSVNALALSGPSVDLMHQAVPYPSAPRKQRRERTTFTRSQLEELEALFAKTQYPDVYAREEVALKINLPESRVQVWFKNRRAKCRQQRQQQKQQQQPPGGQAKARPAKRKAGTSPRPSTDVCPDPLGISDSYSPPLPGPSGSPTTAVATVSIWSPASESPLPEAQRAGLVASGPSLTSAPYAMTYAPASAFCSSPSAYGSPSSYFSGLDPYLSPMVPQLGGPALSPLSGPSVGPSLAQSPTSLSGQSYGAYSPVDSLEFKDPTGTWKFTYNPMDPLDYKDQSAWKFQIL
# ETV6, sequence (P41212 whole entry): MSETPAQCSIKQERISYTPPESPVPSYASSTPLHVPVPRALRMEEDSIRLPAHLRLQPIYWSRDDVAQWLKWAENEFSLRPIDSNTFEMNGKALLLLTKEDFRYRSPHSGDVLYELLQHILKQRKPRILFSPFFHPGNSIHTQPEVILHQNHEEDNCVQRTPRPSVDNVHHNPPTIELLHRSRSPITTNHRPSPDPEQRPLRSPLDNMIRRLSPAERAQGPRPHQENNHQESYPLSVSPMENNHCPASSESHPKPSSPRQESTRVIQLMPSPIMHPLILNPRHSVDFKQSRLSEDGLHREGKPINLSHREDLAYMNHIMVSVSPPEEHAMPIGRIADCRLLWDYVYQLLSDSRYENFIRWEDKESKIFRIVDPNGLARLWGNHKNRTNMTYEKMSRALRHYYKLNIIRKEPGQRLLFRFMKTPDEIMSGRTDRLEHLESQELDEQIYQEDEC
# ELF4, sequence (Q99607 whole entry): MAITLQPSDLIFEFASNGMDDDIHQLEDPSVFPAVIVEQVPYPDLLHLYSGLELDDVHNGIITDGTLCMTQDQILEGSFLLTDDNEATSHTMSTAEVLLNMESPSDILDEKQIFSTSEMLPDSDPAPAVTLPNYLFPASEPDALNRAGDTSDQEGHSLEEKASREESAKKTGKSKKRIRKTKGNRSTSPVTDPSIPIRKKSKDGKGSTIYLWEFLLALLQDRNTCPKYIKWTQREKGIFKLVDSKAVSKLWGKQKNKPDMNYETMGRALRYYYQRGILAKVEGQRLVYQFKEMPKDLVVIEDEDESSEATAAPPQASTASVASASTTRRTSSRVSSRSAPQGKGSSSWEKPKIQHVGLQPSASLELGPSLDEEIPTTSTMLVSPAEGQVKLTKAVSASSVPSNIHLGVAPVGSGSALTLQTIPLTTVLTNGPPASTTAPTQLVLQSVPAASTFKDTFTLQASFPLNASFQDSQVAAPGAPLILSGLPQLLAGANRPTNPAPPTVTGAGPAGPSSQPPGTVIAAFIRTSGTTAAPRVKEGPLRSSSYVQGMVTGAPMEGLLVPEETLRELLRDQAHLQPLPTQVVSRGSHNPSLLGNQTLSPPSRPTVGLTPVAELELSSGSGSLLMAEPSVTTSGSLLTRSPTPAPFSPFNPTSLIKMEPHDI
# ETV1, sequence (P50549 whole entry): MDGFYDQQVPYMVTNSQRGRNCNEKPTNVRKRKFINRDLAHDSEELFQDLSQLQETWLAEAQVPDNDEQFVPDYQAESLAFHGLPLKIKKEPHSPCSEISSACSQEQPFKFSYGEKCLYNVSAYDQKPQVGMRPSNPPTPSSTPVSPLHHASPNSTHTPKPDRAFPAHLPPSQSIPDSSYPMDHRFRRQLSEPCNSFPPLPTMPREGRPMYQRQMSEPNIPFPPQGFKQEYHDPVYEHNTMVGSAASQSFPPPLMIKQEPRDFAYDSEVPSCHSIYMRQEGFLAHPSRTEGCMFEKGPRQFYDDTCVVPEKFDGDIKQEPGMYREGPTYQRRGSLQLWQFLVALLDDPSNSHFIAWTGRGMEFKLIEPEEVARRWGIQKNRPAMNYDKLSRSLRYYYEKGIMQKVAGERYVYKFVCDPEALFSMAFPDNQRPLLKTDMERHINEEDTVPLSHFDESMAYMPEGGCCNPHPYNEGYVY
# ETV5, sequence (P41161 whole entry): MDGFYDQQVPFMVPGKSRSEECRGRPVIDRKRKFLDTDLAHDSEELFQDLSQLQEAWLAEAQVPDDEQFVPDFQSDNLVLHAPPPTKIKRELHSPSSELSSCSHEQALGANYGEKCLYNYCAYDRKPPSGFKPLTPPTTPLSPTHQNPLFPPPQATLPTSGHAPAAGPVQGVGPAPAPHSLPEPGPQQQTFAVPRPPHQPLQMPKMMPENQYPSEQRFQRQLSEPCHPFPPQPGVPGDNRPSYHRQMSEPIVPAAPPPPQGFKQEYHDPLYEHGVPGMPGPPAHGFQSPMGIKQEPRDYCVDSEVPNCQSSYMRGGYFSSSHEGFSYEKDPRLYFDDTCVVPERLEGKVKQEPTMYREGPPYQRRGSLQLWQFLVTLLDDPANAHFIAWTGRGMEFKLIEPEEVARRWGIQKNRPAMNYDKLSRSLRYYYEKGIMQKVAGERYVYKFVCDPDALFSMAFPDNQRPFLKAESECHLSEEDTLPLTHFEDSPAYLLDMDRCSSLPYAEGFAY
Sequence,binding signal (FEV),binding signal (ETV5),binding signal (HSF1),binding signal (SPIC),binding signal (ELF4),binding signal (ELK4),binding signal (ETV2),binding signal (ELF3),binding signal (CRX),binding signal (ETV1),binding signal (ERF),binding signal (ETV3L),binding signal (ETS2),binding signal (ETV7),binding signal (ETV6),binding signal (SPDEF),binding signal (ELF5)
ATCATT,"1.08 fold enrichment (6-mer frequency, TF over GST control)","1.07 fold enrichment (6-mer frequency, TF over GST control)","1.18 fold enrichment (6-mer frequency, TF over GST control)","1.01 fold enrichment (6-mer frequency, TF over GST control)","1.05 fold enrichment (6-mer frequency, TF over GST control)","1.06 fold enrichment (6-mer frequency, TF over GST control)","1.15 fold enrichment (6-mer frequency, TF over GST control)","1.05 fold enrichment (6-mer frequency, TF over GST control)","1.28 fold enrichment (6-mer frequency, TF over GST control)","1.06 fold enrichment (6-mer frequency, TF over GST control)","1.13 fold enrichment (6-mer frequency, TF over GST control)","1.07 fold enrichment (6-mer frequency, TF over GST control)","1.01 fold enrichment (6-mer frequency, TF over GST control)","1.01 fold enrichment (6-mer frequency, TF over GST control)","1.06 fold enrichment (6-mer frequency, TF over GST control)",–,–
TAATCG,"1.01 fold enrichment (6-mer frequency, TF over GST control)","1.07 fold enrichment (6-mer frequency, TF over GST control)","1.93 fold enrichment (6-mer frequency, TF over GST control)","1 fold enrichment (6-mer frequency, TF over GST control)","1.07 fold enrichment (6-mer frequency, TF over GST control)","1.1 fold enrichment (6-mer frequency, TF over GST control)","1.04 fold enrichment (6-mer frequency, TF over GST control)","1.07 fold enrichment (6-mer frequency, TF over GST control)","2.89 fold enrichment (6-mer frequency, TF over GST control)","1.01 fold enrichment (6-mer frequency, TF over GST control)","1.06 fold enrichment (6-mer frequency, TF over GST control)","1.09 fold enrichment (6-mer frequency, TF over GST control)","1.08 fold enrichment (6-mer frequency, TF over GST control)",–,"1.05 fold enrichment (6-mer frequency, TF over GST control)","1.05 fold enrichment (6-mer frequency, TF over GST control)","1.05 fold enrichment (6-mer frequency, TF over GST control)"
